High-throughput results deposited in PubChem BioAssay by several laboratories.
NADH coupling: inhibition of NAD/NADH coupling enzymes, library profiling; IC50, µM (series often up to 10 µM), for the others: at the top dose inhibition; actives 0.02% (n = 65,000); AID 774; coupled PK/LDH NADH assays, four targets;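 active = single-dose screening hits from any of four coupled enzyme assays that gave an IC50 when retested across doses; inconclusive = no clear call, values can overlap the other calls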;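 note: the DPM-DC format reads NADH fluorescence rather than 340 nm absorbance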
mHtt clearance: compounds clearing mutant huntingtin protein; actives 0.42% (n = 47,000); HeLa Exon1htt(103Q)mCFP, aggregate imaging; zero = plate's median compound well; inhibition, % at 1.5 µM; AID 853;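 active = inhibition of aggregate fluorescence above about 70%, also judged a hit by eye on the cell image, limit read from the data, passing the limit was not always enough; inconclusive = no rule stated for this call; inactive = not judged a hit on image review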;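 note: cells exposed to compound for three days before fixation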
M1 ag: agonists of M1 muscarinic receptor; CHO-M1 cells, Fluo-4 calcium fluorescence, agonist mode; stronger effect = higher value; B-score at 10 µM; actives 3% (n = 64,000); AID 626;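 active = fluorescence rise, raw or as B-score row- and column-corrected plate score, outside the 99.7% band of its plate's samples, either direction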
Autofluor 339: intrinsic fluorescence of library compounds, ex339/em460 – biochemical, MLSMR library, data from DPM-DC assay, artefact control, profiling panel; compound autofluorescence, ex339/em460 nm, NADH buffer; stronger effect = higher value; 1 = no-compound wells, NADH background; fluorescence fold increase at 10 µM; actives 5.5% (n = 65,000); AID 709;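 active = at 10 µM, mean starting fluorescence two-fold or more over control wells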;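 note: signal is the first read of a kinetic run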
A340 absorber: compound absorbs light at 340 nm. 65,000 tested, under 10 active. compound absorbance at 340 nm, fold over control. fold change at 10 µM. AID 708;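 active = at 10 µM dose, initial 340 nm absorbance at least 2 fold that of control wells; inactive = change under 2 fold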;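 note: initial absorbance extrapolated from kinetic A340 decline of NADH oxidation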
M1 antagonist: antagonists of rat M1 muscarinic receptor | P08482 | CHO-M1 cells, Fluo-4 calcium, ACh EC80 antagonist mode; stronger effect = lower value | B-score at 10 µM | actives 3.4% (n = 64,000);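 active = calcium fluorescence response, raw or row-and-column corrected B-score, differing from the plate sample mean either way at a set confidence level, mostly lower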
M1 ag confirm: rat M1 muscarinic agonism, confirmation. shares compounds with M1 ag. CHO-M1 cells, Fluo-4 calcium fluorescence, agonist mode; actives lie on both sides. fluorescence change (max-min) at 10 µM. actives 19% (n = 1,700). AID 1488;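 active = fluorescence change differs from the solvent-only DMSO control mean at a set confidence level in both duplicate runs; inconclusive = differs from solvent-only control mean in just one of two runs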;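 note: an EC20 dose of acetylcholine follows compound addition during the same imaging run; raw fluorescence intensity difference in instrument units with no normalization to controls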
M4 ag counter: activates rat M4 receptor in counter-screen for M1 agonists; shares compounds with M1 ag; CHO M4/Gqi5 cells, Fluo-4 calcium fluorescence, agonist mode; actives lie on both sides; fluorescence change (max-min) at 10 µM; actives 9% (n = 1,700); AID 1741;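 active = fluorescence change differing from the plate's solvent-only control wells at 99.7% confidence in both duplicates, whether higher or lower; inconclusive = differs from solvent controls in only one of two duplicates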
Target sequence (P08485 whole entry, looked up): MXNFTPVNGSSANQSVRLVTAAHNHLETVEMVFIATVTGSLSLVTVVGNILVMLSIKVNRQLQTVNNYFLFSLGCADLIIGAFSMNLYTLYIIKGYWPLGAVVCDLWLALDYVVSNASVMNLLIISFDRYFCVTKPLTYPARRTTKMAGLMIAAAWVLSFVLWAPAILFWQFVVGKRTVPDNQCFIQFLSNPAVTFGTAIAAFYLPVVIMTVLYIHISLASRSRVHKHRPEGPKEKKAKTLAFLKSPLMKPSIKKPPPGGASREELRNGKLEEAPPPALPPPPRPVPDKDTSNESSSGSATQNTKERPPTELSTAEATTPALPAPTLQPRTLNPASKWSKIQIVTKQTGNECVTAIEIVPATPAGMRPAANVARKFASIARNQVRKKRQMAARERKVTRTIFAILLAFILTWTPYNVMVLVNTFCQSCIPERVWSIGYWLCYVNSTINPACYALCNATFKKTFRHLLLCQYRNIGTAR
* = called active by the depositor; ? = inconclusive; . = no result shown; + = active, no number. Rows were chosen to be rich in hits. Some 9.3% of all compounds tested hit in one or more screens of this group.

SMILES	NADH coupling	mHtt clearance	M1 ag	Autofluor 339	A340 absorber	M1 antagonist	M1 ag confirm	M4 ag counter
CCCN1Cc2cccc(C(=O)N3CCN(c4cc(Cl)ccc4C)CC3)c2C1=O	11%	.	2.3*	0.93	1	-0.016	?	-40
Cc1cc(C)c2cc3c(ccn3C3OC[C@H](O)[C@H](O)[C@H]3O)cc2n1 (some centres not stated)	4%	.	36*	1.4	1.1	-0.62	201*	156
CCOn1c(=O)c(-c2ccc(OC)cc2)[n+]([O-])c2ccccc21	7%	-36	5.2*	1.1	1.1	-0.89	?	-92
Cc1ccc(C2=Nc3ccccc3NC(C)(c3ccc(C)o3)C2)o1 (configuration not stated)	3%	.	0.57	1.1	1	-0.024	.	.
COc1ccc(-c2csc(N(CCCN3CCOCC3)C(=O)c3ccco3)n2)cc1	10%	.	8.8*	1.1	0.99	-1.1	-1.5	-39
CCOc1cc(S(=O)(=O)N2CCOCC2)ccc1F	1%	.	0.23	1.1	1.1	0.15	.	.
CS(=O)(=O)N1CCCC(C(=O)NCCCN2CCOCC2)C1 (configuration not stated)	6%	.	-2.3	1.1	0.99	0.85	.	.
CCCCn1c(NC(=O)c2ccccc2Cl)c(C#N)c2nc3ccccc3nc21	5%	.	20*	4*	1.1	-1.6	59*	46
Cc1ccc(-c2csc3nnc(SCC(=O)Nc4cccc(C)n4)n23)cc1	4%	64	3.9*	1.1	1	-0.63	?	-13
Cc1c(Cc2ccccc2)sc(N)c1C(N)=O	2%	-113	8.8*	1.1	0.99	-0.074	0.13	-26
O=C1CCCN1CCCNc1ncnc2c1cnn2-c1ccc(Cl)cc1	3%	.	3.1*	1.1	1.1	0.3	13	-28
CC1CCN(CCCNC(=O)c2cc3c(=O)n(C)c4ccccc4c3n2C)CC1	18%	4	0.048	1.7	1	1.8	.	.
CCN(CC)C(=O)C1CCCN(c2ncnc3c2cnn3-c2cccc(C)c2)C1 (configuration not stated)	4%	.	1.3	1.1	1	-0.043	.	.
CCN(CC(=O)NC)S(=O)(=O)c1ccc(Br)cc1	8%	34	0.15	1.1	1	-0.13	.	.
CCCCn1nc(NC(=O)c2cccs2)c2cc3cc(OC)ccc3nc21	7%	55	6.4*	3.6*	1	0.39	-24	-25
COc1ccc(N(C(=O)c2ccc(Br)o2)C2C=CS(=O)(=O)C2)cc1 (configuration not stated)	7%	.	0.031	1.1	1	-0.026	.	.
CC(=O)N1CCc2cc(S(=O)(=O)Nc3cccc(C(F)(F)F)c3)ccc21	4%	.	5.1*	1.2	1.1	-0.98	-11	-34
COc1cc(-c2nnc3n2N=C(c2ccccc2)CS3)cc(OC)c1OC	10%	.	4.6*	1.6	1	-0.35	?	-48
COc1ccc(COC(=O)NNC(=O)c2ccccc2Cl)cc1	.	11	.	.	.	.	.	.
CC(=O)Nc1c(C(=O)C2CC2)oc2ccccc12	3%	56	0.89	1.1	1	0.25	.	.
Cc1cc(C)nc(SCc2nnc(SCC(=O)Nc3c(C)cccc3C)o2)n1	.	7	.	.	.	.	.	.
N#Cc1c(NC(=O)c2ccccc2)sc2c1CCCCC2	.	-83	.	.	.	.	.	.
Cc1ccc(-n2nc(C(=O)N3CCN(C)CC3)c3c4ccccc4n(C)c3c2=O)cc1	4%	.	-0.54	1.2	0.99	0.022	.	.
c1ccc(-c2csc(Nc3nc(N4CCOCC4)nc(N4CCOCC4)n3)n2)cc1	3%	-16	1.6	1.1	1.1	0.22	.	.
O=C1C2=C(Nc3ccccc3SC2c2ccco2)c2ccccc21 (configuration not stated)	0%	74*	+	1.1	1.1	0.14	?	-65
SMILES	NADH coupling	mHtt clearance	M1 ag	Autofluor 339	A340 absorber	M1 antagonist	M1 ag confirm	M4 ag counter
COc1ccc2[nH]c(=O)c(CN(CC3CCCO3)C(=O)Nc3ccc(F)cc3)cc2c1 (configuration not stated)	4%	6	11*	2.3*	1	-4.3*	-1	-21
COc1ccccc1C(=O)NCCc1nc2ccccc2[nH]1	6%	44	-0.22	1.1	1	0.32	.	.
CC1CN(c2nc3ccccc3nc2C(C#N)C(=O)OC2CCCCC2)CC(C)O1 (configuration not stated)	3%	-23	38*	1.1	1	-0.11	?	-35
COc1ccc(S(=O)(=O)NCC2CCC(C(=O)N3CCC4(CC3)OCCO4)CC2)cc1 (configuration not stated)	6%	29	-0.85	1	1.1	0.052	.	.
CC(C)C(CO)NC(=O)CC(=O)NC(CO)C(C)C (configuration not stated)	2%	9	1.4	1	1	0.39	.	.
Cn1c(Br)nc2c1c(=O)n(CC(O)COc1ccccc1)c(=O)n2C (configuration not stated)	10%	-8	0.12	1	0.99	0.75	.	.
COc1ccc(C2C(C#N)=C(N)N3C(=C2C#N)Sc2ccccc23)cc1 (configuration not stated)	14%	.	46*	1.7	1.1	-1.5	131*	92
CC(C)c1cc(=O)oc2c3c4c(cc12)CCCN4CCC3	5%	.	106*	2.1*	1.1	-0.15	612*	614*
CN1CCN(CCC(=O)N2c3ccccc3Sc3ccc(C(F)(F)F)cc32)CC1	.	28	.	.	.	.	.	.
Cc1cc(C)nc(SCC(=O)NCc2ccco2)n1	8%	46	2.4*	1.1	1.1	0.2	-22*	-61
CN1C(=O)C2(C(C#N)=C(N)Oc3c2oc(CO)cc3=O)c2ccccc21 (configuration not stated)	0%	-46	-0.49	1.1	1	-0.4	.	.
Cc1ccc(-c2nc(CS(=O)CC(=O)NC3CCC(C)CC3)c(C)o2)cc1 (configuration not stated)	5%	.	-1.3	1.1	1	0.28	.	.
COC(=O)c1cc(NC(=O)CC2NC3CCCCC3NC2=O)cc(C(=O)OC)c1 (configuration not stated)	.	30	.	.	.	.	.	.
CCCCc1nc(N2CCOCC2)c(C#N)c2c1COC(C)(C)C2	6%	0	4.5*	2.3*	1	0.066	?	-28
Cc1ccc2[nH]c(=O)c(CN(Cc3ccccc3Cl)C(=O)N3CCOCC3)cc2c1	9%	23	2.2*	1.6	1.1	0.44	-29*	-82*
Cn1c(=O)n(C)c2cc(S(=O)(=O)NCCc3ccccc3)ccc21	6%	.	-3*	1.1	1	-0.25	-16	?
